Data published in the supplement of paper PMC4206467.

System: Perkinsus marinus PRA240
Assay: ATP content (proliferation) relative to DMSO control; higher = more parasite growth (less inhibition)
Conditions: 20 µM; 4 days
Description: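 Perkinsus marinus PRA240 trophozoites (2-5x10^6 cells/ml, 100 µl, 96-well) were exposed once to MMV Malaria Box compounds at 20 µM (0.1% DMSO) in triplicate. ATP content (ATPlite bioluminescence) was read at day 4 post-exposure and normalised to DMSO + cells control wells (100% activity). Compounds were identified by joining plate and well to the Malaria Box list.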

SMILES | ATP content [%]
OC(Cn1nnc2ccccc21)Cn1c2ccc(Br)cc2c2cc(Br)ccc21 (configuration not stated) | 135
N#Cc1nc(Cc2cccc3ccccc23)oc1N1CCN(C(c2ccccc2)c2ccccc2)CC1 | 132
Cc1ccc2nc(C)cc(Nc3cccc(C(F)(F)F)c3)c2c1 | 121
O=C(Nc1ccc(-c2nc3cc(NC(=O)c4ccc(Cl)cc4)ccc3[nH]2)cc1)c1ccc(Cl)cc1 | 141
CC(O)(c1ccc(Cl)cc1)C(CN1CCCCC1)c1ccccc1 (configuration not stated) | 79.2
O=C(NC1CCCCC1)C(c1cccs1)N(CCc1ccccc1)C(=O)c1ccco1 (configuration not stated) | 101
CC(C)(C)CC(C)(C)NCC(O)COc1ccc(Cl)cc1Cl (configuration not stated) | 123
O=C(c1ccccc1F)N(Cc1ccc(Cl)cc1)c1ccccn1 | 59
CCCCOc1ccc(C(=O)Nc2cc(C)on2)cc1 | 61.2
COc1ccc2sc(N(Cc3cccnc3)C(=O)c3ccc(C#N)cc3)nc2c1 | 111
COc1ccc(-c2cc3c(nn2)-c2ccccc2C3=O)cc1 | 32.7
CCOc1ccccc1NC(=O)CN1CCN(C(=O)c2ccco2)CC1 | 66.6
O=C(CCl)NCCOc1ccc(Cl)cc1Cl | 99.9
FC(F)(F)c1cccc(CNC2CCN(CCc3ccccc3)CC2)c1 | 95.6
CCOC(=O)C1=C(C)N=c2sc(=Cc3ccccc3O)c(=O)n2C1c1ccc(OC)c2ccccc12 (configuration not stated) | 196
O=C(Nc1cccc(C2=NCCN2)c1)Nc1cccc(C2=NCCN2)c1 | 128
Oc1c2c(nc3ccccc13)CCCC2 | 42.5
CCOc1cc(Cl)c(C(C)NC(=O)c2cccc(OC)c2)cc1OCC (configuration not stated) | 85.3
COc1ccc(C2NCCc3c2[nH]c2ccccc32)cc1CN1CCN(c2ccc(F)cc2)CC1 (configuration not stated) | 171

SMILES | ATP content [%]
Clc1ccc2c(N3CCCC3)ccnc2c1 | 91
CC1CC(C)CN(C(=O)c2ccc(Cl)cc2Cl)C1 (configuration not stated) | 135
O=C(NCc1ccco1)C1CCN(S(=O)(=O)c2ccc(Cl)cc2)CC1 | 89.8
O=C(NNc1cc(N2CCCC2)nc(N2CCCC2)n1)c1ccccc1 | 101
CCN(CC)CCCNc1ccnc2cc3ccccc3cc12 | 139
O=C(Nc1ccccc1O)c1ccc(Oc2cccc(C(=O)Nc3ccccc3O)c2)cc1 | 30.4
COc1ccc(C(=O)Nc2ccc3nc(N4CCCCC4)cc(C)c3c2)cc1OC | 101
c1ccc(CNc2nc(Nc3ccccc3)nc3ccccc23)cc1 | 75.4
CCCc1c(C)nc2ccc(Br)cc2c1O | 58.8
O=C(NC1CCCC1)c1ccc(N2CCC(NCc3cccc(C(F)(F)F)c3)CC2)cc1 | 103
COc1cc(-c2nc(-c3ccc(Sc4ccccc4)cc3)c(-c3ccccc3)[nH]2)cc(OC)c1O | 78.3
O=C1c2ccc3c4c(ccc(c24)C(=O)N1CCCCO)C(=O)N(CCCCO)C3=O | 50.5
Cc1ccc(S(=O)(=O)c2c(COC(=O)c3cccc(C)c3)c(-c3ccccc3)nn2C)cc1 | 162
COc1cc(C(=O)Nc2ccc(-c3nc4ccccc4[nH]3)cc2)cc(OC)c1OC | 124
Cc1cc(N2CCCC2)nc(Nc2ccc(NC(=O)CCc3ccccc3)cc2)n1 | 119
O=C(Nc1ccc(CN2CCOCC2)cc1)c1ccc(-c2cc(Cl)ccc2Cl)o1 | 122
Cc1cc(N2CCN(C3CCCC3)CC2)n2c(nc3ccccc32)c1C#N | 161
CCOc1ccc2c(c1)CN(Cc1ccc(Cl)cc1)CO2 | 155
